For part of these data: Measured potencies and affinities stand elsewhere. The source made the active and inactive calls.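 How the source made its calls, unless noted: active means compound raising the membrane signal above positive-control mean plus 3 SD in both repeats, and a primary screen hit; inactive means the rest.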
How the values were obtained:
[1] = test system: TRPC4 beta (transient receptor potential cation channel C4), mouse; assay: TRPC4 cation channel opening, retest – cell-based, Fluo4 calcium, HEK293 TRPC4beta/mu-opioid, duplicates, 10 µM, confirmation (AID 2426;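 active means fluorescence ratio normalized to control raised more than 50% in primary screen plus both repeat runs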;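 on activation: percent rise of integrated ratio over buffer wells lacking compound which define 0%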); details: Fluo4 calcium fluorescence, at 10 µM; stronger effect = higher value
[2] = test system: transient receptor potential cation channel C4 beta (TRPC4), mouse; assay: TRPC4 cation channel opening, second retest – cell-based, second round, Fluo4, HEK293 TRPC4beta/mu-opioid, 1 µM, confirmation (AID 2461;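 active means primary screen active and over 50% activation in each of two duplicate runs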); details: Fluo4 calcium fluorescence, at 1 µM; stronger effect = higher value
[3] = test system: TRPC4 (transient receptor potential cation channel C4 beta), mouse; assay: potentiation of DAMGO EC20 TRPC4 response – cell-based, second round, Fluo-4, HEK293 TRPC4beta/mu-opioid, 1 µM, confirmation (AID 2554;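 active means primary screen hit whose fluorescence ratio, in both repeats, exceeds the weak agonist control mean by 3 SD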); details: DAMGO EC20, Fluo-4 calcium flux, at 1 µM; stronger effect = higher value
[4] = test system: TRPC4 beta (transient receptor potential cation channel C4), mouse; assay: potentiation of DAMGO EC20 TRPC4 response – cell-based, Fluo-4, HEK293 TRPC4beta/mu-opioid, confirmation (AID 2555;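 active means primary screen hit whose calcium fluorescence ratio, in both repeats, exceeds the weak agonist control mean by 3 SD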); details: DAMGO EC20, Fluo-4 calcium flux, at 10 µM; stronger effect = higher value
[5] = biological target: Short transient receptor potential channel 4 (Mus musculus) (UniProt Q9QUQ5); assay: blockers of DAMGO-evoked TRPC4 calcium flux – cell-based, Fluo4, HEK293 TRPC4beta/mu-opioid, confirmation (AID 2636;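 active means calcium signal cut by more than 3 SD below the full-agonist control yet still positive, in both repeats and the earlier primary screen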); details: at 10 µM; stronger effect = higher value
[6] = biological target: Short transient receptor potential channel 4 (Mus musculus) (UniProt Q9QUQ5); assay: blockers of DAMGO-evoked TRPC4 calcium flux – cell-based, second round, Fluo4, HEK293 TRPC4beta/mu-opioid, 1 µM, confirmation (AID 2637;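 active means calcium signal ratio cut to more than 3 SD under the fully stimulated control mean yet still positive, in both repeats and the primary screen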); details: at 1 µM; stronger effect = higher value
[7] = biological target: Short transient receptor potential channel 4 (Mus musculus) (UniProt Q9QUQ5); assay: calcium entry via TRPC4 opening agents – cell-based, HEK293 TRPC4/mu-opioid, Fluo-4 calcium, dose response (AID 434937;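 active means primary screen activator hit with a dose response curve and TRPC4 channel activation at any tested dose; inactive means no activation, no dose response, or not a primary hit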)
[8] = biological target: Short transient receptor potential channel 4 (Mus musculus) (UniProt Q9QUQ5); assay: potentiation of DAMGO-evoked TRPC4 calcium signal – cell-based, HEK293 TRPC4/mu-opioid, Fluo-4 calcium, EC20 DAMGO, dose response (AID 434941;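 active means earlier screen potentiator hit that boosts the TRPC4 ion channel at some dose, with a dose response; inactive means no potentiation, no dose response, or not a prior hit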;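 further: calcium entry triggered by an EC20 dose of DAMGO at the co-expressed mu-opioid receptor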)
[9] = biological target: Short transient receptor potential channel 4 (Mus musculus) (UniProt Q9QUQ5); assay: block of DAMGO-driven TRPC4 calcium entry – cell-based, HEK293 TRPC4/mu-opioid, Fluo-4 calcium, dose response (AID 434942;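 active means primary screen inhibitor hit that blocks the TRPC4 channel at some tested dose, yielding a dose curve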)
[10] = biological target: Short transient receptor potential channel 6 (Mus musculus) (UniProt Q61143); assay: TRPC6 blockade by TRPC4 inhibitor hits – cell-based, HEK293, membrane potential dye, duplicate, selectivity assay for TRPC4 inhibitor project, confirmation (AID 434948;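 active means active in primary screen and both duplicates, each dropping signal beyond three positive-control SD with fluorescence still positive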); details: HEK293 TRPC6, membrane potential dye fluorescence, at 10 µM, stimulated with maximal-effect acetylcholine; stronger effect = higher value
[11] = biological target: Short transient receptor potential channel 6 (Mus musculus) (UniProt Q61143); assay: TRPC6 opening by TRPC4 activator hits – cell-based, HEK293, membrane potential dye, duplicate, selectivity assay for TRPC4 activator project, confirmation (AID 434950;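 active means membrane potential signal rise above negative control mean plus 3 SD in both duplicates, also active in the earlier TRPC4 screen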;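 on activation: 0% = buffer only wells and 100% = acetylcholine maximal-effect wells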); details: HEK293 TRPC6, membrane potential fluorescence, at 10 µM; activation: stronger effect = higher value; outcome: activation
[12] = biological target: Short transient receptor potential channel 6 (Mus musculus) (UniProt Q61143); assay: positive modulators of mouse TRPC6 channel – HEK293 cells, membrane potential dye, duplicate, selectivity assay for TRPC4 potentiator project, confirmation (AID 434952); details: HEK293 TRPC6, membrane potential dye fluorescence, at 10 µM, maximal acetylcholine added after compound; stronger effect = higher value
[13] = biological target: Short transient receptor potential channel 4 (Mus musculus) (UniProt Q9QUQ5); assay: calcium flux activators in TRPC4/5HT1a cells, counter-screen for TRPC4 activator project, cell-based, second counter screen, HEK293 TRPC4/5HT1a, Fluo-4 (AID 434977;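 active means calcium signal rise above buffer-control mean plus 5 SD in both duplicates, and also a hit in the primary screen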); details: Fluo-4 calcium flux, at 10 µM; stronger effect = higher value
[14] = serotonin-gated TRPC4 signal block – cell-based, second counter screen, HEK293 TRPC4/5HT1a, Fluo-4, counter-screen for TRPC4 inhibitor project, confirmation (AID 434978;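 active means primary screen active whose calcium signal fell more than 3 SD beyond the full-serotonin control mean in both duplicate plates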;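 further: serotonin given first at submaximal then at maximal dose after compound preincubation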); details: Fluo-4 calcium flux, at 10 µM, serotonin added to trigger calcium flux; stronger effect = higher value
[15] = test system: TRPC4 (mouse), co-expressed with 5HT1a in HEK293; assay: enhancement of serotonin-evoked TRPC4 response – cell-based, second counter screen, HEK293 TRPC4/5HT1a, Fluo-4, counter-screen for TRPC4 potentiator project, confirmation (AID 434979;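 active means signal rise over 3 SD above mean of control wells given weak agonist, in both repeats and first screen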); details: Fluo-4 calcium flux, at 10 µM, serotonin added at its EC20 dose; stronger effect = higher value
[16] = nonspecific calcium rise without TRPC4 – cell-based, HEK293 mu-opioid receptor line, counter-screen for TRPC4 activator project, confirmation (AID 449723;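 active means hit in primary screen, with calcium signal over 5 SD above buffer well mean in both duplicates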;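 further: counter screen cells carry the mu-opioid receptor alone and lack TRPC4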); details: HEK293 mu-opioid cells, Fluo-4 calcium fluorescence, at 10 µM; stronger effect = higher value
[17] = nonspecific potentiation of DAMGO calcium response – cell-based, HEK293 mu-opioid receptor line, counter-screen for TRPC4 allosteric potentiator project, confirmation (AID 449724;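 active means calcium signal rise more than 3 SD above the low-dose agonist control mean, in both duplicate plates and the primary screen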); details: HEK293 mu-opioid receptor cells, Fluo-4 calcium flux, at 10 µM, compound added before EC20 DAMGO stimulus; stronger effect = higher value

Sequence of Short transient receptor potential channel 4 (Mus musculus) (Q9QUQ5 whole entry, looked up): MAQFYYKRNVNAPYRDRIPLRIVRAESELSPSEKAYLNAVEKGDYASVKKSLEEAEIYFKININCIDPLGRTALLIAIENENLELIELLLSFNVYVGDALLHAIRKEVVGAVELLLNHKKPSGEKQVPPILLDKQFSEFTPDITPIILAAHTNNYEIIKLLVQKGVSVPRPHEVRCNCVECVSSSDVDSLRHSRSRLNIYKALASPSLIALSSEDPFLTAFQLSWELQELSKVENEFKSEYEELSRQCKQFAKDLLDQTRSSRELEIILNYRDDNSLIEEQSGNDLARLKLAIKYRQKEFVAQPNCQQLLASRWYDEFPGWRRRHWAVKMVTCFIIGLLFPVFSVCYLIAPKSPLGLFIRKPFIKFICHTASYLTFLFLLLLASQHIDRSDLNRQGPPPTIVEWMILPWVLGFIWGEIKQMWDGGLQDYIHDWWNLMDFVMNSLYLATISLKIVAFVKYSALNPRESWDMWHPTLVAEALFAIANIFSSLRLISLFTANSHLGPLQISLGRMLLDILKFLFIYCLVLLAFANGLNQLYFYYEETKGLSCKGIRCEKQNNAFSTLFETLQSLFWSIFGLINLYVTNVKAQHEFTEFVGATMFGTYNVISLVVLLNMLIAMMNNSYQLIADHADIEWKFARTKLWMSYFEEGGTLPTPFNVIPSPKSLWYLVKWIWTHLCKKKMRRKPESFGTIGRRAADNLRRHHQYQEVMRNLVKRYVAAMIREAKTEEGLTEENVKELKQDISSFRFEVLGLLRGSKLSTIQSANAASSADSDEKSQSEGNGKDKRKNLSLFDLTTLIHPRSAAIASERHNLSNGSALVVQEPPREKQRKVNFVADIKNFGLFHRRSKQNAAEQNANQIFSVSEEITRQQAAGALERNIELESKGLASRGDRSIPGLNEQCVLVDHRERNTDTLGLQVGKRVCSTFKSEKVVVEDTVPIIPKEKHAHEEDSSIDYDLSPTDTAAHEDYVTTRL
Sequence of Short transient receptor potential channel 6 (Mus musculus) (Q61143 whole entry, looked up): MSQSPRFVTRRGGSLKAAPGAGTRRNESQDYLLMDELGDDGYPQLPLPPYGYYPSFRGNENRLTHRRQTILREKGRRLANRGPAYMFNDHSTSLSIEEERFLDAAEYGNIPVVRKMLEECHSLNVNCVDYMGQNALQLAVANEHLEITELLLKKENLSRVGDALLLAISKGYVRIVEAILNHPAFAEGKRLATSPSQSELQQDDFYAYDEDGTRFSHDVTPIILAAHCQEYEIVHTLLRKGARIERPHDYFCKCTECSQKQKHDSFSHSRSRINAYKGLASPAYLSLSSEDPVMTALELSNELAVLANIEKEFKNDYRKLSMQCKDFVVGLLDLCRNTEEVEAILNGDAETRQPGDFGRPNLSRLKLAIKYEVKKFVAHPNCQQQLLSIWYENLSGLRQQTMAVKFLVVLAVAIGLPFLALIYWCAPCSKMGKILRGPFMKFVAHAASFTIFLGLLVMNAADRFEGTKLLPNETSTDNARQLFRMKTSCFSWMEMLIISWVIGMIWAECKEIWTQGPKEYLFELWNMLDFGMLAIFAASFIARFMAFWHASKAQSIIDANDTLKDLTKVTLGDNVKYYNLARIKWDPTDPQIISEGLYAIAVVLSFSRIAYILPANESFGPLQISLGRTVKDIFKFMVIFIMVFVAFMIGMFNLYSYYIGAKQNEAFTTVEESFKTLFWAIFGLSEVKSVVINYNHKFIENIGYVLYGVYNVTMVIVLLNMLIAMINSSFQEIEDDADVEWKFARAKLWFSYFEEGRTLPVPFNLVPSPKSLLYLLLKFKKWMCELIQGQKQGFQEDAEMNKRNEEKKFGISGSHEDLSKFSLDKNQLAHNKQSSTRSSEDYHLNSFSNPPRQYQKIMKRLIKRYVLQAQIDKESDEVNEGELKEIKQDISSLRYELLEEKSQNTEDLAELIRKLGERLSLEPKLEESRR

CCN(CC)CCNc1ccc(Cl)cc1[N+](=O)[O-]
active: potentiation [3] 31% | potentiation [15] 17.9%
inactive: outcome [1] | outcome [2] | outcome [4] | outcome [5] | outcome [6] | outcome [7] | outcome [8] | outcome [9] | outcome [10] | outcome [11] | outcome [12] | outcome [13] | outcome [14] | outcome [16] | outcome [17]

CN1CCN(NC(=O)Nc2cc(Cl)cc(Cl)c2)CC1
active: potentiation [4] 29%
inactive: outcome [1] | outcome [2] | outcome [3] | outcome [5] | outcome [6] | outcome [7] | outcome [8] | outcome [9] | outcome [10] | outcome [11] | outcome [12] | outcome [13] | outcome [14] | outcome [15] | outcome [16] | outcome [17]

COc1ccc(C(=O)OCCc2sc[n+](CC(=O)c3ccccc3)c2C)cc1
inactive: outcome [1] | outcome [2] | outcome [3] | outcome [4] | outcome [5] | outcome [6] | outcome [7] | outcome [8] | outcome [9] | outcome [11] | outcome [12] | outcome [13] | outcome [14] | outcome [15] | outcome [16] | outcome [17]
active: inhibition [10] 43%

CN(Cc1ccco1)C(=O)Cn1ncc2c([nH]c3ccccc32)c1=O
inactive: outcome [1] | outcome [2] | outcome [3] | outcome [5] | outcome [6] | outcome [7] | outcome [8] | outcome [9] | outcome [10] | outcome [11] | outcome [12] | outcome [13] | outcome [14] | outcome [16] | outcome [17]
active: potentiation [4] 10% | potentiation [15] 61.1%

Cc1cc2oc(C(=O)N(Cc3ccco3)C3CCS(=O)(=O)C3)cc(=O)c2cc1Cl (stereo not given)
inactive: outcome [1] | outcome [2] | outcome [3] | outcome [5] | outcome [6] | outcome [7] | outcome [8] | outcome [9] | outcome [10] | outcome [11] | outcome [12] | outcome [13] | outcome [14] | outcome [16] | outcome [17]
active: potentiation [4] 66% | potentiation [15] 70.9%

CC(C(=O)c1ccc(Br)cc1)[n+]1cccc(NC(=O)c2ccccc2)c1 (stereo not given)
inactive: outcome [1] | outcome [2] | outcome [3] | outcome [4] | outcome [5] | outcome [6] | outcome [7] | outcome [8] | outcome [9] | outcome [10] | outcome [11] | outcome [12] | outcome [13] | outcome [14] | outcome [15] | outcome [16] | outcome [17]

CCN1C(=O)/C(=C/C=C2\N(CC)c3cc(S(=O)(=O)N(C)C)ccc3N2c2ccccc2)SC1=S
inactive: outcome [1] | outcome [2] | outcome [3] | outcome [5] | outcome [6] | outcome [7] | outcome [8] | outcome [9] | outcome [10] | outcome [11] | outcome [12] | outcome [13] | outcome [14] | outcome [16]
active: potentiation [4] 13% | potentiation [15] 24.9% | activation [17] 996%

COc1cccc(OCCOCCNCCO)c1
inactive: outcome [1] | outcome [2] | outcome [3] | outcome [4] | outcome [5] | outcome [6] | outcome [7] | outcome [8] | outcome [9] | outcome [10] | outcome [12] | outcome [13] | outcome [14] | outcome [15] | outcome [16] | outcome [17]
active: activation [11] 33.5%

O=C(NCCCN1CCN(CCCNC(=O)c2cccc(Cl)c2)CC1)c1cccc(Cl)c1
inactive: outcome [1] | outcome [2] | outcome [4] | outcome [5] | outcome [6] | outcome [7] | outcome [8] | outcome [9] | outcome [10] | outcome [11] | outcome [12] | outcome [13] | outcome [14] | outcome [16] | outcome [17]
active: potentiation [3] 22% | potentiation [15] 11.3%

CC(=O)Oc1ccc(NC(=O)CCC2CCCCC2)c(C(=O)O)c1
active: inhibition [5] 68%
inactive: outcome [1] | outcome [2] | outcome [3] | outcome [4] | outcome [6] | outcome [7] | outcome [8] | outcome [9] | outcome [10] | outcome [11] | outcome [12] | outcome [13] | outcome [14] | outcome [15] | outcome [16] | outcome [17]

Oc1c(Br)cc(Br)c(/C=N/n2c(-c3ccccc3)n[nH]c2=S)c1Br
inactive: outcome [1] | outcome [2] | outcome [3] | outcome [5] | outcome [6] | outcome [7] | outcome [8] | outcome [9] | outcome [10] | outcome [11] | outcome [12] | outcome [13] | outcome [14] | outcome [15] | outcome [16] | outcome [17]
active: potentiation [4] 18%

CC1CCCN(C2=C(NS(=O)(=O)c3ccc(Br)cc3)C(=O)c3ccccc3C2=O)C1 (stereo not given)
inactive: outcome [1] | outcome [2] | outcome [3] | outcome [4] | outcome [5] | outcome [6] | outcome [7] | outcome [8] | outcome [9] | outcome [10] | outcome [11] | outcome [12] | outcome [13] | outcome [14] | outcome [15] | outcome [16] | outcome [17]

Cc1cccc(C)c1NC(=O)NCCCN1CCN(c2ccccc2)CC1
inactive: outcome [1] | outcome [2] | outcome [3] | outcome [4] | outcome [5] | outcome [6] | outcome [7] | outcome [8] | outcome [9] | outcome [10] | outcome [11] | outcome [12] | outcome [13] | outcome [14] | outcome [15] | outcome [16] | outcome [17]

CC(=NCCN1CCN(C(C)=C2C(=O)c3ccccc3C2=O)CC1)C1=C(O)CC(C)(C)CC1=O
inactive: outcome [1] | outcome [2] | outcome [3] | outcome [4] | outcome [5] | outcome [6] | outcome [7] | outcome [8] | outcome [9] | outcome [10] | outcome [11] | outcome [12] | outcome [13] | outcome [14] | outcome [15] | outcome [16] | outcome [17]

CN(C)CCCNc1c2c(nc3cc(-c4cccc(F)c4)nn13)CCC2
inactive: outcome [2] | outcome [3] | outcome [4] | outcome [5] | outcome [6] | outcome [7] | outcome [8] | outcome [9] | outcome [10] | outcome [11] | outcome [12] | outcome [13] | outcome [14] | outcome [15] | outcome [16] | outcome [17]
active: activation [1] 81%

— PubChem BioAssay
